# Source: PubChem BioAssay (several laboratories)
# TIM10 inh = growth inhibitors of isogenic TIM10 control yeast, primary screen, counter-screen for tim10-1 yeast inhibitor project, luminescence, uHTS | 330,000 compounds, 1.4% hits | inhibition, % at 10 µM | S. cerevisiae TIM10 strain growth, BacTiter-Glo luminescence, 24 h | AID 463195, 2010;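 active = inhibition of 40% or more at the single tested concentration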;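 also: wild-type TIM10 isogenic control strain grown at permissive 25 °C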
# SKKanGAS inh = S. pyogenes SKKanGAS growth inhibitors in kanamycin, primary screen, streptokinase expression inhibitor project, SKKanGAS strain, BacTiter-Glo luminescence. 6 h. inhibition, % at 7.5 µM. 300,000 compounds, 1.3% hits. AID 1662, 2009;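 active = mean replicate score, as percent of positive control median, at least 50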;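 also: strain carries kanamycin resistance gene driven by streptokinase promoter and grows in 40 µg/ml kanamycin; loss of luminescence reflects streptokinase promoter inhibition or plain growth inhibition; 0% = median of DMSO wells and 100% = positive control at its reference dose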
# tim10-1 inh = growth inhibitors of tim10-1 mutant yeast, primary screen, luminescence, uHTS | S. cerevisiae tim10-1 ts strain growth, BacTiter-Glo, 24 h | inhibition, % at 20 µM | 330,000 compounds, 2.2% hits | AID 463190, 2010;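 active = inhibition of at least 40%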;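 also: mutant grown at 25 °C; 0% = DMSO wells with yeast and 100% = wells holding no yeast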
# tim23-1 inh = growth inhibitors of tim23-1 mutant yeast, primary screen, luminescence, uHTS | S. cerevisiae tim23-1 growth, BacTiter-Glo luminescence, 24 h | inhibition, % at 20 µM | 330,000 compounds, 1.3% hits | AID 463212, 2010;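 active = growth inhibition of the mutant yeast at or above 50%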;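 also: temperature-sensitive mutant grown at 25 °C; plate controls were DMSO-treated mutant yeast for no effect and medium wells lacking yeast for full effect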
# NALP3 yeast inh = NALP3 inflammasome inhibitors in reconstituted yeast, primary screen, luminescence, uHTS; 330,000 compounds, 0.39% hits; Yeast reconstituted NLRP3/ASC/caspase-1, beta-gal luminescence, 24 h; AID 2825, 2010; inhibition, % at 10 µM;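 active = inhibition of 50% or more; inactive = inhibition below 50%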;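 also: plate controls were induced DMSO wells for no effect and uninduced yeast grown without galactose for full effect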
# NALP3 confirm = NALP3 inhibitors retested in yeast, confirmation, luminescence, single concentration; shares compounds with NALP3 yeast inh; yeast expressing human NALP3; inhibition, % at 10 µM; 1,300 compounds, 81% hits; AID 435006, 2010; in the data active = inhibition above about 48%
# Casp1-ASC yeast = CASP1-PYCARD signaling inhibition in yeast, confirmatory test, counterassay for NLRP3 inhibitor program, one-dose; yeast expressing Caspase-1-ASC, luminescence counter screen; inhibition, % at 10 µM; shares compounds with NALP3 yeast inh; AID 488784, 2010; 1,000 compounds, 66% hits
# NALP3 retest = NALP3 inhibitors in yeast, repeat test, confirmation, luminescence, single concentration, retest; 1,000 compounds, 53% hits; AID 488794, 2010; shares compounds with NALP3 yeast inh; yeast expressing human NALP3, luminescence read-out; inhibition, % at 10 µM
# tim10-1 conf = growth inhibitors of tim10-1 mutant yeast, confirmation, single concentration, luminescence, S. cerevisiae | shares compounds with tim10-1 inh | S. cerevisiae tim10-1 ts strain growth, BacTiter-Glo, 24 h | inhibition, % at 20 µM | 7,400 compounds, 56% hits | AID 463213, 2010;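 active = inhibition of yeast growth at or above a set limit in either of two repeat tests at 20 µM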;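 also: tim10-1 mutant grown at permissive 25 °C to find synthetic lethal compounds; 0% = DMSO yeast wells and 100% = medium wells without yeast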
# TIM10 conf = growth inhibitors of wild-type TIM10 yeast, confirmation, counter-screen for tim10-1 synthetic lethality project, single concentration, luminescence, S. cerevisiae; shares compounds with TIM10 inh; S. cerevisiae tim10 strain growth, BacTiter-Glo luminescence, 24 h; inhibition, % at 10 µM; 4,600 compounds, 63% hits; AID 463215, 2010;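 active = inhibition of yeast growth at or above a set limit in either of two replicates at 10 µM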;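 also: this counterscreen used the strain with wild-type TIM10; 0% = yeast with DMSO and 100% = medium wells lacking yeast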
# tim23-1 confirm = tim23-1 mutant yeast growth inhibitors, confirmation, luminescence, single concentration. S. cerevisiae tim23-1 growth, BacTiter-Glo luminescence, 24 h. inhibition, % at 20 µM. AID 463218, 2010. 4,400 compounds, 83% hits. shares compounds with tim23-1 inh;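 active = inhibition above about 39% in either of two replicate wells at 20 µM, limit read from the data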;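 also: temperature-sensitive tim23-1 mutant grown at 25 °C; 0% = DMSO wells with yeast and 100% = medium wells without yeast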
# The depositor's hits bear a star; · = not tested or not shown. A selection: hits, their analogues and other compounds. The true share with any hit is near 4.6%. Rule as the data show it, unless noted: active = inhibition above about 50%; inactive = the rest.
SMILES,TIM10 inh,SKKanGAS inh,tim10-1 inh,tim23-1 inh,NALP3 yeast inh,tim10-1 conf,others
COc1ccccc1NC(=O)Nc1cc(NC(=O)Nc2ccccc2OC)c(C)nc1C,9.7,2.3,7.1,-17.8,-3.7,·,
O=C(NC(=S)Nc1ccccc1Br)C1CCCCC1,38.7,·,26.9,56.2*,53.3*,·,NALP3 confirm=47.2;Casp1-ASC yeast=59.4*;NALP3 retest=34.1;tim23-1 confirm=37.8
COc1ccc2cc3cc(C(=O)NC4CC4)sc3nc2c1,15.1,-3.4,4.1,3.3,18.7,·,
Cc1ccc(C(c2cc(Cl)c3cccnc3c2O)N2CCN(C)CC2)cc1 (configuration not stated),8.4,51.0*,41.0*,55.1*,37.6,24.6,tim23-1 confirm=79.7*
O=C(NC(=S)Nc1ccccc1F)C1CCCCC1,31.5,3.1,40.3*,53.8*,51.7*,20.6,NALP3 confirm=72.1*;Casp1-ASC yeast=72.1*;NALP3 retest=63.2*;tim23-1 confirm=48.2*
COCCNC(=O)c1onc(CSc2ccccc2)c1C(=O)NCCOC,-4.5,3.0,-4.9,-5.1,12.4,·,
COc1ccc(C(=O)O)cc1S(=O)(=O)Nc1ccccc1C(=O)NCc1ccc2c(c1)OCO2,6.8,·,2.1,11.8,-4.7,·,
COc1ccc(C)cc1Nc1nc(N)c2ccccc2n1,15.1,-1.2,-9.6,-0.2,40.4,·,
Cc1ccc(C(=O)Nc2cccc(C(=O)N3CCOCC3)c2)cc1Cl,3.8,28.6,21.5,16.1,-8.7,·,
CC(C)(C)n1nc(-c2ccc(F)cc2)c2c(N)ncnc21,69.1*,-11.5,38.5,73.1*,92.9*,·,NALP3 confirm=93.3*;Casp1-ASC yeast=96.1*;NALP3 retest=92.0*;TIM10 conf=51.1*;tim23-1 confirm=61.1*
CN(C)c1nc(Nc2ccc(F)cc2)nc(Oc2ccc(F)cc2)n1,-19.7,16.0,0.3,22.5,25.9,·,
Cc1ccc(C(C[N+](=O)[O-])c2c(-c3ccccc3O)[nH][nH]c2=O)cc1 (configuration not stated),32.8,-15.0,43.8*,66.1*,50.8*,37.5*,NALP3 confirm=50.7*;Casp1-ASC yeast=77.4*;NALP3 retest=58.1*;tim23-1 confirm=56.0*
Oc1[nH]c2ccc(Br)cc2c1N=Nc1ccc(C(F)(F)F)cn1,30.6,23.5,35.0,-5.6,24.6,·,
CCC(=O)N1CCc2cc(S(=O)(=O)N3CCN(c4ccccc4Cl)CC3)ccc21,-11.3,-0.9,19.2,12.2,15.3,·,
Cc1c(Cl)sn(-c2ccc(Cl)cc2)c1=O,97.2*,·,96.4*,55.3*,56.0*,98.2*,NALP3 confirm=34.1;Casp1-ASC yeast=69.0*;NALP3 retest=49.5;TIM10 conf=99.5*;tim23-1 confirm=99.3*
Cc1nc2nc(-c3cccs3)[nH]c2cc1Br,12.7,18.4,-7.4,61.3*,53.6*,·,NALP3 confirm=75.7*;Casp1-ASC yeast=59.5*;NALP3 retest=62.8*;tim23-1 confirm=55.0*
Cc1ccc(Cl)c2sc(NC(=O)C3=COCCO3)nc12,41.9*,2.1,61.4*,72.0*,2.8,51.2*,TIM10 conf=41.1*;tim23-1 confirm=54.5*
Cc1[nH]cnc1CSCCN,10.4,4.9,2.1,11.3,57.6*,·,NALP3 confirm=69.4*;Casp1-ASC yeast=53.6*;NALP3 retest=65.2*
COc1cc(N/N=C(\C)c2ccc(O)c(C)c2)nc(-c2ccccc2)n1,-1.9,34.3,10.7,29.3,15.2,·,
CCN1C(=O)[C@@H]2[C@H](C1=O)[C@@H]1C(=O)Nc3ccccc3C(=O)N1[C@@H]2c1ccc(Br)cc1,3.4,-1.6,-7.0,-6.9,4.4,·,
Cc1cccc(C)c1NC(=O)CN(C)CC(=O)N1CC(=O)Nc2ccccc21,4.7,·,2.2,6.8,4.9,·,
O=C1Nc2ccccc2S/C1=C/c1cccs1,19.1,-8.7,-2.7,31.1,64.6*,·,NALP3 confirm=-0.8
Cc1cc2n(n1)C(c1cn(-c3ccccc3)nc1C)Nc1ccccc1-2 (configuration not stated),22.9,-7.4,14.1,22.3,17.1,·,
Cc1ccc(C(C[N+](=O)[O-])n2nc(C)cc2C)cc1 (configuration not stated),22.5,21.6,52.6*,80.1*,32.3,35.8*,tim23-1 confirm=72.7*
CC(C)Cn1c(-c2ccccc2F)n[nH]c1=S,1.9,-5.3,16.9,12.5,3.0,·,
SMILES,TIM10 inh,SKKanGAS inh,tim10-1 inh,tim23-1 inh,NALP3 yeast inh,tim10-1 conf,others
COc1cccc(OCc2cc(C(=O)NC(C)c3cnn(C)c3C)no2)c1 (configuration not stated),3.0,-4.6,10.5,-3.5,12.3,·,
CC(=O)Nc1ccc(S(=O)(=O)NC2(C(F)(F)F)C(=O)Nc3c2c(=O)[nH]c(=O)n3Cc2cccnc2)cc1 (configuration not stated),3.5,4.9,-1.2,0.3,8.3,·,
Nc1ccc(C#Cc2ccc3sc4ccccc4c(=O)c3c2)cc1,25.8,1.6,18.6,22.6,31.0,·,
CC(C)(C)c1cc(-c2nc(N)nc(N)n2)cc(C(C)(C)C)c1,41.8*,14.7,51.3*,63.9*,11.6,48.7*,TIM10 conf=-10.8;tim23-1 confirm=61.3*
Cc1ccc(S(=O)(=O)N2CCCCC2)cc1NC(=O)CSc1nnc(C2CC2)n1C,-10.8,·,-14.9,-9.7,8.9,·,
CCN(CC(=O)Nc1ccc(C(=O)OC)cc1)C1CCCCC1,-14.9,2.6,7.0,3.9,17.7,·,
COc1ccc(/C=C/C(=O)Nc2ccc3c(c2)CCC3)cc1OC,21.5,-11.5,-36.3,54.0*,59.5*,·,NALP3 confirm=26.1;tim23-1 confirm=54.8*
COc1cccc(C=O)c1OCCCOc1cccc2cccnc12,40.8*,-0.3,45.0*,65.2*,2.3,33.0*,TIM10 conf=34.4*;tim23-1 confirm=55.0*
Cc1cc2n(n1)C(c1ccc(O)cc1)Nc1ccccc1-2 (configuration not stated),54.6*,-19.4,54.1*,50.4*,9.4,46.5*,TIM10 conf=48.5*;tim23-1 confirm=53.9*
O=C(OCc1csc(Nc2ccccc2)n1)c1ccc(Cl)cc1,58.1*,54.8*,46.6*,61.4*,0.2,25.4,TIM10 conf=41.3*;tim23-1 confirm=44.3*
O=C(NC1CC1)c1c(O)c2ccccc2[nH]c1=O,13.9,-1.7,-22.7,33.4,68.7*,·,NALP3 confirm=75.4*;Casp1-ASC yeast=39.7;NALP3 retest=46.4
CCOC(=O)C(CCSC)Nc1nc(Cl)nc(Nc2ccc(Cl)cc2)n1 (configuration not stated),3.8,11.2,31.3,33.3,1.5,·,
